Data on 3 molecules can be found in PubChem BioAssay AID651598 (Sanford-Burnham Center for Chemical Genomics, 2012).

Values joined by “and” are separate entries in the source; they are usually repeats but may differ in a detail not shown here. Equal entries are not always repeated.

The experiment addresses C-X-C chemokine receptor type 6 (Homo sapiens) (UniProt O00574). Kind of experiment: apelin receptor (APJ) antagonists, SAR follow-up, counter-screen for CXCR6 antagonist project, cell-based, beta-arrestin, DiscoveRx, panel, CHO-K1 (AID 651598). The following applies: CHO-K1 PathHunter beta-arrestin luminescence, antagonist mode; run 2, at 80 µM (top of the series). (The purpose of a counterscreen is to sort out artefacts and off-target activity.)

C-X-C chemokine receptor type 6 (Homo sapiens), sequence (O00574 whole entry, looked up): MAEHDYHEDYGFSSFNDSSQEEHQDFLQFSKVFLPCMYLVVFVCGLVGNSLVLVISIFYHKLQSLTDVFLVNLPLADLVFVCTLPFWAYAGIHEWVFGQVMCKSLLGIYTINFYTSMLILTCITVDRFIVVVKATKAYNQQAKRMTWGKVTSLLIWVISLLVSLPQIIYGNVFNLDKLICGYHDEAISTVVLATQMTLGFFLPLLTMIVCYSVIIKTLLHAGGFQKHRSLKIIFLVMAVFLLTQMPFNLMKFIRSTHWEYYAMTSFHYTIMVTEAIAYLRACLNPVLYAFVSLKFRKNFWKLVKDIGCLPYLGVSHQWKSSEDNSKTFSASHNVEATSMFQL

For `COc1cc(C(=O)NC2CC3CCC(C2)N3CC(=O)Nc2ccccc2)cc(OC)c1OC` (stereo not drawn), the inhibition (as a rule, the percentage by which the read-out fell short of the control) is 48.5% and 18.7%.

As for `COc1cc(C(=O)NC2CCN(CC(=O)Nc3ccccc3)CC2)cc(OC)c1OC`, the inhibition was determined as 25.1%.

As to `COc1cc(C(=O)NC2CC3CCCC(C2)N3CC(=O)Nc2ccccc2)cc(OC)c1OC` (stereo not drawn), the inhibition was 88.2% and 52.1% and 24.9%.
